Assay results: PubChem BioAssay (NCI)
Compounds without any hit were thinned out: in the full panel of roughly 83,000, 20% have a hit.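 Cells were grown in 96-well plates and exposed to the test compound at a single concentration for 48 hours; results are reported as percent growth, with values below 10 considered active.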

Key:
Experiment in all cases: NCI-60 one-dose screen, 48 h (100 = growth as untreated, 0 = no growth, -100 = all killed)
Details in all cases: 10 µM
[1] = tested on: NCI-H23 lung
[2] = tested on: NCI-H322M lung
[3] = tested on: HOP-62 NSCLC
[4] = tested on: NCI-H460 lung
[5] = tested on: HOP-92 NSCLC
[6] = tested on: NCI-H522 lung
[7] = tested on: A549/ATCC NSCLC
[8] = tested on: 786-0 renal
[9] = tested on: DU-145 prostate
[10] = tested on: K-562 leukemia
[11] = tested on: MALME-3M melanoma
[12] = tested on: MDA-MB-231 breast
[13] = tested on: RXF 393 renal
[14] = tested on: SF-268 CNS
[15] = tested on: SF-295 CNS
[16] = tested on: SF-539 CNS
[17] = tested on: UACC-257 melanoma
[18] = tested on: M14 melanoma
[19] = tested on: COLO 205 colon

Measured: growth

COC(=O)c1ccc(C(C)C)cc1
inactive: [1] 100% | [2] 95.8% | [3] 87.8% | [4] 114% | [5] 82.7% | [6] 79.3% | [7] 90.5% | [8] 100% | [9] 105% | [10] 116% | [11] 99.9% | [12] 113% | [13] 122% | [14] 101% | [15] 100% | [16] 102% | [17] 90.9% | [18] 88.6%

O=C(O)CCCC(=O)O
inactive: [1] 95.3% | [2] 98.9% | [3] 97.7% | [4] 101% | [5] 72.6% | [6] 99.7% | [7] 97.9% | [8] 106% | [19] 97.1% | [9] 99.8% | [10] 120% | [11] 83.8% | [12] 106% | [13] 99.5% | [14] 94.1% | [15] 110% | [16] 104% | [17] 87.9% | [18] 106%

Cc1ccc(S(=O)(=O)O)c(C)c1
inactive: [1] 105% | [2] 96.7% | [3] 94.5% | [4] 103% | [5] 92.4% | [6] 90.2% | [7] 104% | [8] 103% | [19] 104% | [9] 108% | [10] 98.8% | [11] 88.4% | [12] 116% | [13] 117% | [14] 114% | [16] 101% | [17] 108% | [18] 101%

COCCOC(=O)c1ccc(C(C)C)cc1
inactive: [1] 102% | [2] 98.2% | [3] 80.3% | [4] 108% | [5] 81.8% | [6] 79.7% | [7] 79.5% | [8] 93.8% | [19] 104% | [9] 103% | [10] 106% | [11] 92.7% | [12] 102% | [13] 124% | [14] 99.1% | [15] 104% | [16] 99% | [17] 81% | [18] 93.2%

COc1cc2nn(-c3ccccc3N)nc2cc1OC
inactive: [1] 94.3% | [2] 97.1% | [3] 103% | [4] 102% | [5] 85.8% | [6] 100% | [7] 95.1% | [8] 95.7% | [19] 119% | [9] 107% | [10] 99.3% | [11] 103% | [12] 116% | [13] 87% | [14] 100% | [15] 105% | [16] 96.5% | [17] 107% | [18] 107%

CCCCCCCCCCC1CO1 (stereo unspecified)
inactive: [1] 106% | [2] 109% | [3] 95.1% | [4] 105% | [5] 89.7% | [6] 102% | [7] 99.5% | [8] 101% | [19] 105% | [9] 108% | [10] 102% | [11] 103% | [12] 111% | [13] 103% | [14] 106% | [16] 105% | [17] 96.4% | [18] 108%
